Assay results taken from the supplement of paper PMC11732987, “Enantioselective OTUD7B fragment discovery through chemoproteomics screening and high-throughput optimisation” (Communications Chemistry, 2025).
Values without a mark were called inactive.

Assays:
Test in all cases: log2 ratio of Biotin-Ahx-Ub-VS probe labelling (fragment/DMSO); higher = less target engagement (more negative = stronger competition), active = hit call of the paper (q ≤ 0.05, log2 ratio ≤ -1)
Details in all cases: compound concentration: 200 uM; treatment time: 3 h
ALG13 = target: T1, ALG13 (UniProt Q9NP73)
T1 sequence (whole entry): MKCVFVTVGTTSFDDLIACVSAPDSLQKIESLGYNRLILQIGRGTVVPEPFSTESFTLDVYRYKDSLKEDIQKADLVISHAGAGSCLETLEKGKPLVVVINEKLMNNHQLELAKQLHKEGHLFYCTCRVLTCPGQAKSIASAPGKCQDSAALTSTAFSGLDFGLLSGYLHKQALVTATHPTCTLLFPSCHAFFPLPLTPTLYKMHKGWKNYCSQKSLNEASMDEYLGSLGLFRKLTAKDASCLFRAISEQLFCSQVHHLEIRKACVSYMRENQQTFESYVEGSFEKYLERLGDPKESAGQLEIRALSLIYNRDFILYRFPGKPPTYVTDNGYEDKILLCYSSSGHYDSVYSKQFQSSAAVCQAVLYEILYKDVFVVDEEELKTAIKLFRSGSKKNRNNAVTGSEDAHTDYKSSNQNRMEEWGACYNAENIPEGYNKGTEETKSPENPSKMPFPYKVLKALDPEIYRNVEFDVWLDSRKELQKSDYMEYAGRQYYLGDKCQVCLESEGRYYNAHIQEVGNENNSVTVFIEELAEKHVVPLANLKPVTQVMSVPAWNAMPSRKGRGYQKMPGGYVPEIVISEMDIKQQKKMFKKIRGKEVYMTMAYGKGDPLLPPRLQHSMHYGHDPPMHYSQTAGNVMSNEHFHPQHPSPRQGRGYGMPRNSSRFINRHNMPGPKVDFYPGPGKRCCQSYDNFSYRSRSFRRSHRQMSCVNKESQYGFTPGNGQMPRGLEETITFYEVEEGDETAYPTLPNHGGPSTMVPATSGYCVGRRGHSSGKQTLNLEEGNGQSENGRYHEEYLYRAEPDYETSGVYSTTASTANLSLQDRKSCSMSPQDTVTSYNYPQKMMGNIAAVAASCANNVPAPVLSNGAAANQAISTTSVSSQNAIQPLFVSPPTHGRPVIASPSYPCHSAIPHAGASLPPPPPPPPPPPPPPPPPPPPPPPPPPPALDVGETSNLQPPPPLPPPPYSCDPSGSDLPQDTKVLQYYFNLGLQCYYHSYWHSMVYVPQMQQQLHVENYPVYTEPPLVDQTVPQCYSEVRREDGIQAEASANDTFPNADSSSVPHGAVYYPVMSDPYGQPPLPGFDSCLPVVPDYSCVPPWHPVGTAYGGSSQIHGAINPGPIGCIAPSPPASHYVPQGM
How it was run: (§1)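 HEK293T lysate (495 µg per sample, in Tris/CHAPS/IGEPAL buffer with protease inhibitors) was treated in triplicate with fragment at 200 µM or with DMSO for 3 h. It was then treated with Biotin-Ahx-Ub-VS (0.5 µM final) for 1 h. Labelled DUBs were NeutrAvidin-enriched, digested with LysC and trypsin, and run by diaPASEF LC-MS/MS. Spectronaut label-free quantities were global-median-normalised. Values are average log2 ratios fragment/DMSO by unpaired t-test, using proteins with ≥2 unique peptides.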

ATXN3 = ATXN3 (UniProt P54252)
How it was run: as §1

BAP1 = target: T2, BAP1 (UniProt Q92560)
T2 sequence (whole entry): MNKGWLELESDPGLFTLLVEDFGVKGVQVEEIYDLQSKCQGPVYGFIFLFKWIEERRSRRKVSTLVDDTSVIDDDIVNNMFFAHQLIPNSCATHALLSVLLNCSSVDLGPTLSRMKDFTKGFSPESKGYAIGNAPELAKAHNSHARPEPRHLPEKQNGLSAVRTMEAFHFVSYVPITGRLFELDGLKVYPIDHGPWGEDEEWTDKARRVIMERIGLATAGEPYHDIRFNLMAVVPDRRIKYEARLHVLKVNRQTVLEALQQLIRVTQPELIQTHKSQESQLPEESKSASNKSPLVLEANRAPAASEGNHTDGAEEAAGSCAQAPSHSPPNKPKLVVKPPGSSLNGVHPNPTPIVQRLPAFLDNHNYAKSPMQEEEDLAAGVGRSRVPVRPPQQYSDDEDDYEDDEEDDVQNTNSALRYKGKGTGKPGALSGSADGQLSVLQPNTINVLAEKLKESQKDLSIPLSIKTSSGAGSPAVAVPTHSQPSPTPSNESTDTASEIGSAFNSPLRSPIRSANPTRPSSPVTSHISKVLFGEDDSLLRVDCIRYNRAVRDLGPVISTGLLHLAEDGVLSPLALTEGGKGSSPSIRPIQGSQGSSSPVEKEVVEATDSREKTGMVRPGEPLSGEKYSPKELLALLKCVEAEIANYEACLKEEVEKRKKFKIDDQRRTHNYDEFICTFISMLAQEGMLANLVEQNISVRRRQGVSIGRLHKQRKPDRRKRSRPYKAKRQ
How it was run: as §1

EIF3F = EIF3F (UniProt O00303)
How it was run: as §1

EIF3H = EIF3H (UniProt O15372)
How it was run: as §1

FAM105A = target: T3, FAM105A (UniProt Q9NUU6)
T3 sequence (whole entry): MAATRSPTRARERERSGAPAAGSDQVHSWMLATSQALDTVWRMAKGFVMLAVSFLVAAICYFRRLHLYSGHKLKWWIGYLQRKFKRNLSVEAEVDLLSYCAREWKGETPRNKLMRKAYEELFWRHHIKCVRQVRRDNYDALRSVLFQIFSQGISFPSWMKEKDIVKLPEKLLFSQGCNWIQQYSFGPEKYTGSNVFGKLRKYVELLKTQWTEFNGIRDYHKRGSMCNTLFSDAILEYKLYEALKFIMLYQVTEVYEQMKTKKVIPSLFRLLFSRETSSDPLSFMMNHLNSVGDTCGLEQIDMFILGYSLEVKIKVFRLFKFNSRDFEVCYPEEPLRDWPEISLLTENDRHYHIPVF
How it was run: as §1

OTUB1 = OTUB1 (UniProt Q96FW1)
How it was run: as §1

OTUD4 = target: T4, OTUD4 (UniProt Q01804)
T4 sequence (whole entry): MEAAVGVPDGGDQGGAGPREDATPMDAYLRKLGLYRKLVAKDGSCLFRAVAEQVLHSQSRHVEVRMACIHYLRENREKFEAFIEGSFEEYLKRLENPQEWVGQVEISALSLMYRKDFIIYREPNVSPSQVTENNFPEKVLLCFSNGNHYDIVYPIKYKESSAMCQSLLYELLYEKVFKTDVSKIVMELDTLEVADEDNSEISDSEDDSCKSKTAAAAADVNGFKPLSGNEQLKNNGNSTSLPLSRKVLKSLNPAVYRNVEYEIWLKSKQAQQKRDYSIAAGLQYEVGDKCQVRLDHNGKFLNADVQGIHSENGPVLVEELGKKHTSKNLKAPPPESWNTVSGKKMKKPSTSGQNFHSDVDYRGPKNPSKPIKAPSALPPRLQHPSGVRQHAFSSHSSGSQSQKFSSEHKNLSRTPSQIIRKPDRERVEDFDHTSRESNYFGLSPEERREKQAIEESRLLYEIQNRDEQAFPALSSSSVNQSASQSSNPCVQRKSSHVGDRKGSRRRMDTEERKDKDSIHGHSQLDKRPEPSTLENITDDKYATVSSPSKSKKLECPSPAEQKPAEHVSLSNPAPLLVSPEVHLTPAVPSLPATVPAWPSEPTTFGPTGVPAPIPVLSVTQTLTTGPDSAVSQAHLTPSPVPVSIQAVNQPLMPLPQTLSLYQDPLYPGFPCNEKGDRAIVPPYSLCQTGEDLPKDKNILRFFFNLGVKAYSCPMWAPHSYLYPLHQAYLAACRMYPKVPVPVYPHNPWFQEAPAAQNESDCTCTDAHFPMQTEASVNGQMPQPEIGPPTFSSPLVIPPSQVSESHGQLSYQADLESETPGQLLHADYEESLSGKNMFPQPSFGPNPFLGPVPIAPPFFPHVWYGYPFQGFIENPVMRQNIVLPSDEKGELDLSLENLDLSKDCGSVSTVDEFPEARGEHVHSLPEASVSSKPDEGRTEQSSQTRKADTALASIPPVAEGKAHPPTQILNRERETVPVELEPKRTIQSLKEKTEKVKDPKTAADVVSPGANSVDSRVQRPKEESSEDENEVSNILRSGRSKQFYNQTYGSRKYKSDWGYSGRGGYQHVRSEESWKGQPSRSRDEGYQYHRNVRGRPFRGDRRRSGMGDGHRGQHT
How it was run: as §1

OTUD5 = target: T5, OTUD5 (UniProt Q96G74)
T5 sequence (whole entry): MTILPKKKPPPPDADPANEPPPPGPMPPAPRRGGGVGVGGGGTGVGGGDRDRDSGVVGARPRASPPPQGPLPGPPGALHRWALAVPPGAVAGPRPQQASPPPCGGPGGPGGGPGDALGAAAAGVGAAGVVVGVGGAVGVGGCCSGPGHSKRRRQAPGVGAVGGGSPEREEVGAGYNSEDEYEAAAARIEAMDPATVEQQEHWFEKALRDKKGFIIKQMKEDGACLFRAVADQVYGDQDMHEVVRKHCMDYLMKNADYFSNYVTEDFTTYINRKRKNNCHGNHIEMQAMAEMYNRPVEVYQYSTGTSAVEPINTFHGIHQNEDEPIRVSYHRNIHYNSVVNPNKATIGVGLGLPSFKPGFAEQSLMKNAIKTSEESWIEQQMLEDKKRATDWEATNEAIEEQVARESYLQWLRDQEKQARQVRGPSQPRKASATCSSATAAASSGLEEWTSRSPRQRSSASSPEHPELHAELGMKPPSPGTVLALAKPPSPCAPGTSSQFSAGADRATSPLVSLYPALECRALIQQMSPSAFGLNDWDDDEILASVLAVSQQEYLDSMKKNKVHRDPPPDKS
How it was run: as §1

OTUB1, sequence (Q96FW1 whole entry): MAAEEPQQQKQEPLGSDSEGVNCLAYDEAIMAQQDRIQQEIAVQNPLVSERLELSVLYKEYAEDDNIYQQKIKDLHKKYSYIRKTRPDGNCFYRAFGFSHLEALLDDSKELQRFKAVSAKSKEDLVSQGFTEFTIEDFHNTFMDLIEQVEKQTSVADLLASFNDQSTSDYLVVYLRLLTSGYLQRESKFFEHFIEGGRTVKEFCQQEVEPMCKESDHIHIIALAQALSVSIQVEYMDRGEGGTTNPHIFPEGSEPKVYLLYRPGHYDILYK
EIF3H, sequence (O15372 whole entry): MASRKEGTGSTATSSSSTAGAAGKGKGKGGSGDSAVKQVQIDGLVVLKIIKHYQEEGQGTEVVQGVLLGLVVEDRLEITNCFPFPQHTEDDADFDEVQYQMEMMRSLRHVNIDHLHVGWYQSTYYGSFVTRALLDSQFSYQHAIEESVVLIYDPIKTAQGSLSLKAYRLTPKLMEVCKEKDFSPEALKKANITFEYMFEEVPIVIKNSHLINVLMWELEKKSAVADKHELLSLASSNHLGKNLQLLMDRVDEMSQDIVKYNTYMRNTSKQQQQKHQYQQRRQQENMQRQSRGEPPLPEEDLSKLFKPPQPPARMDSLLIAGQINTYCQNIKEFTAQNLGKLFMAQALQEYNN
ATXN3, sequence (P54252 whole entry): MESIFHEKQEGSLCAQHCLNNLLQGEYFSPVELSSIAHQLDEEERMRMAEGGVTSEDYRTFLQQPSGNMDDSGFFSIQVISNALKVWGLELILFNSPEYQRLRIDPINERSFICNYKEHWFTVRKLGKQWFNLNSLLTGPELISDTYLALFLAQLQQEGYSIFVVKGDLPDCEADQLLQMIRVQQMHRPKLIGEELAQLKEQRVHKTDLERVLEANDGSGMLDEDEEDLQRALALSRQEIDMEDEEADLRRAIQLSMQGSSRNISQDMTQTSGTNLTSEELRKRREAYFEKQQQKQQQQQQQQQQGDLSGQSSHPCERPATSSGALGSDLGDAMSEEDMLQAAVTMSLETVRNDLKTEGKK
EIF3F, sequence (O00303 whole entry): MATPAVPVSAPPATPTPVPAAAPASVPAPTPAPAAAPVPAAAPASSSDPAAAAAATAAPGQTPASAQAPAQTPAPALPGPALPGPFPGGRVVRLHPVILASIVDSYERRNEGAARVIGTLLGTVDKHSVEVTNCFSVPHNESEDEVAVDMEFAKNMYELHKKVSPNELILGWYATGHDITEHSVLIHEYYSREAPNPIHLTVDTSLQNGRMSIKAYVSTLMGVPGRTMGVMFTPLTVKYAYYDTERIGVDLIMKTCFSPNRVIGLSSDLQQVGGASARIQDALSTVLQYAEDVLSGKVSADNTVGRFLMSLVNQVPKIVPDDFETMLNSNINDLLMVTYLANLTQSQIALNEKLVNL

Row | SMILES | log2 ratio of Biotin-Ahx-Ub-VS probe labelling (ALG13) | log2 ratio of Biotin-Ahx-Ub-VS probe labelling (ATXN3) | log2 ratio of Biotin-Ahx-Ub-VS probe labelling (BAP1) | log2 ratio of Biotin-Ahx-Ub-VS probe labelling (EIF3F) | log2 ratio of Biotin-Ahx-Ub-VS probe labelling (EIF3H) | log2 ratio of Biotin-Ahx-Ub-VS probe labelling (FAM105A) | log2 ratio of Biotin-Ahx-Ub-VS probe labelling (OTUB1) | log2 ratio of Biotin-Ahx-Ub-VS probe labelling (OTUD4) | log2 ratio of Biotin-Ahx-Ub-VS probe labelling (OTUD5)
1 | O=C(CCl)N1CCOC(CCc2ccccc2)C1 (stereo unspecified) | -0.284 | -0.798 | -1.1 (active) | -0.348 | 0.0677 | -0.23 | -0.408 | -0.558 | -0.502
2 | CC(NC(=O)CCl)c1cnn(C2CC2)c1 (stereo unspecified) | 0.171 | -0.145 | -2.22 (active) | -0.625 | 0.172 | -0.0989 | -0.137 | -0.268 | -0.626
3 | CN(CCc1ncc(Br)cn1)C(=O)CCl.Cl | -0.0179 | -0.617 | -0.611 | -0.295 | 0.145 | 0.245 | 0.000215 | -0.616 | -0.588
4 | O=C(CCl)NC1CCC2(CC1)OCCO2 | 0.0856 | -0.347 | -0.944 | -0.268 | 0.0155 | 0.137 | -0.114 | -0.376 | -0.414
5 | COc1ccc(CN(C)C(=O)CCl)cc1 | -0.466 | -0.667 | -1.65 (active) | -0.171 | 0.0709 | 0.32 | -0.0239 | -0.413 | -0.536
6 | COCC[C@@H](NC(=O)CCl)c1ccccc1 | -0.555 | -0.208 | -1.89 (active) | -0.137 | -0.017 | 0.268 | -0.131 | -0.138 | -0.197
7 | C/C(=C\CNC(=O)CCl)c1cnn(C)c1.Cl | 0.0802 | -0.277 | -1.56 (active) | -0.217 | 0.0454 | 0.298 | -0.376 | 0.00615 | -0.115
8 | Cl.O=C(CCl)N1CC(c2ccc(Br)cn2)C1 | 0.23 | -0.38 | -1.49 (active) | -0.158 | 0.134 | 0.0979 | -0.157 | -0.553 | -0.45
9 | O=C(CCl)NCc1ccc(N2CCOCC2)c(F)c1 | -0.435 | -0.0444 | -2.54 (active) | -0.139 | -0.335 | 0.388 | -0.0261 | -0.0414 | 0.0267
10 | O=C(CCl)NCc1ccc2c(c1)OCO2 | 0.0126 | 0.173 | -3.05 (active) | -0.126 | -0.0114 | -0.111 | -0.278 | -0.266 | 0.0579
11 | Cc1cccc(N2CCC(NC(=O)CCl)C2=O)c1 (stereo unspecified) | -0.354 | -0.569 | -4.17 (active) | -0.331 | 0.306 | 0.111 | -0.325 | -0.412 | -0.338
12 | O=C(CCl)Nc1ccc2c(c1)OC(F)(F)O2 | 0.0874 | -0.411 | -1.92 (active) | -0.0462 | 0.0852 | -0.278 | 0.13 | -0.422 | -0.515
13 | Cc1cc(NC(=O)CCl)n(-c2ccccc2)n1 | -0.0258 | -0.205 | -3.5 (active) | -0.154 | 0.0602 | 0.513 | -0.315 | 0.184 | -0.222
14 | Cl.Cn1c(CNC(=O)CCl)nc2cccnc21 | 0.0884 | -0.424 | -1.32 (active) | -0.0906 | 0.0923 | -0.0642 | -0.136 | -0.388 | -0.323
